# Bioassay records: PubChem, National Center for Advancing Translational Sciences (NCATS)
# Most compounds without a hit are left out; they make up all but 5.8% or so of the library.
# VP16 counter: counter-screen for ROR gamma inhibitors: Gal4-VP16 reporter; Drosophila S2 Gal4-VP16 UAS-luciferase, luminescence, 20 h; Potency, µM (series often up to 53.6 µM), actives largely listed as inhibitors; hit rate 3.5% among 310,000;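 further: Gal4-VP16 expression switched on by copper sulfate through the metallothionein promoter; nearly all actives have a fitted effect of over 50% in size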
# TRPV1 potentiator: enhances activation of the human vanilloid receptor TRPV1 | Q8NER1 | TRPV1-expressing cells, Fluo-8 calcium influx, capsaicin EC20 potentiation | potentiation, % at 8.33 µM | hit rate 0.02% among 320,000 | AID 540277; in the data active means potentiation above about 80%; inconclusive means between about 30% and that limit
#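 Cells expressing TRPV1 were dye-loaded with Fluo-8 and read kinetically: 10 s baseline, 3 min after compound (agonist portion), then 2 min after EC20 capsaicin (allosteric enhancer portion). Calcium-bound dye fluorescence at 480/520 nm.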
# TRPV1 ag: human TRPV1 agonism | Q8NER1 | TRPV1-expressing cells, Fluo-8 calcium influx, agonist mode | activation, % at 8.33 µM | hit rate 0.19% among 320,000 | AID 540275; in the data active means activation above about 80%; inconclusive means between about 30% and that limit
#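 Cells expressing TRPV1 were dye-loaded with Fluo-8 and read kinetically: 10 s baseline, 3 min after compound (agonist portion), then 2 min after EC20 capsaicin (allosteric enhancer portion). Calcium-bound dye fluorescence at 480/520 nm.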
# uPA surface inh: cell surface uPA generation inhibition; Potency, µM (series often up to 38.3 µM), hits mostly inhibitors; hit rate 0.31% among 330,000; cell surface uPA generation assay, qHTS; active means well fitted inhibition curve with a large enough effect; inconclusive means small, poorly fitted or top-dose-only effect; inactive means no such curve, though single readings can be large or run the other way; tested in mouse RAW 264.7 cells; further: nearly all actives have a fitted effect of over 55% in size
# RORgamma inh: ROR gamma (mouse) transcription inhibition; Drosophila S2 Gal4-RORgamma UAS-luciferase reporter, 20 h; hit rate 5.4% among 310,000; Potency, µM (series often up to 53.6 µM), usual class: inhibitors; further: nearly all actives have a fitted effect of over 60% in size
# Target sequence (P51450 whole entry, looked up, the tested form may be a part): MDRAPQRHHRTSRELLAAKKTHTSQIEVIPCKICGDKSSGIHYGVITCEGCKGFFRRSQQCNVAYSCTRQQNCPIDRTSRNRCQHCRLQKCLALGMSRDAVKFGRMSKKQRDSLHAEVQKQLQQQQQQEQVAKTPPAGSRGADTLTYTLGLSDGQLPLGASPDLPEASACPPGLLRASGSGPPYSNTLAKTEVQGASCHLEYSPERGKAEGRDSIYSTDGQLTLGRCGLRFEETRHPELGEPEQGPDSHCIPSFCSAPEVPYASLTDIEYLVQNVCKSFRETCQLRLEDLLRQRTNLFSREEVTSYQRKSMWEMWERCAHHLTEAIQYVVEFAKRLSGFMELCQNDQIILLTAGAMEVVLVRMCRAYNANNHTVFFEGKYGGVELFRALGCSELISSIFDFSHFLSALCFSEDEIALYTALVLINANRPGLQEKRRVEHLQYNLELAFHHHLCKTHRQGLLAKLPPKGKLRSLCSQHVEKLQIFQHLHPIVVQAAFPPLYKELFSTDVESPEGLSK
#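 In this cell-based reporter format, copper sulfate (700 uM final) drives Gal4–ROR gamma fusion expression from a metallothionein promoter in Drosophila Schneider cells; compounds preincubated 1 hr, reporter read after 20 hr at ambient temperature.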
# A number is an active result; n = inactive; u = inconclusive; x = not tested or not shown; [ ] = dose if it differs, or a comment. Unless noted, the call rests on the fitted dose curve; in most records, active means well fitted curve in the direction sought with a large enough effect; inconclusive means small, poorly fitted or top-dose-only effect, or another doubt; inactive means no such curve, though single readings can be large; an effect the other way counts as inactive or inconclusive.
SMILES,VP16 counter,TRPV1 potentiator,TRPV1 ag,uPA surface inh,RORgamma inh
CCn1c(=O)c(C(=O)NNC(=O)c2ccccc2Cl)c(O)c2ccccc21,u,n,n,n,7.9µM
COC(=O)c1ccc(CSc2nc(C)nc3sc(C)c(C)c23)o1,4µM,n,n,x,u
CCCNC(=S)N(Cc1ccccc1)Cc1nc2ccccc2c(=O)[nH]1,u,n,n,n,13µM
COc1cccc(N2[C@@H](CC(C)=O)c3ccc(/C=C/C(C)=O)cc3S2(=O)=O)c1,x,x,x,3.2µM,x
O=C(Nc1ccc(C(=O)N2CCOCC2)cc1)c1cc(-c2cccnc2)nc2ccc(Cl)cc12,n,n,n,n,n
COc1ccc(CNc2ccnc(-c3ccc(N(C)C)cc3)n2)c(OC)c1,n,x,x,x,n
COCc1nnc(NC(=O)COc2ccc3c(c2)OCO3)s1,n,n,n,n,n
CCOc1cc(OCC)cc(C(=O)NC(=S)Nc2cccc(C(F)(F)F)c2)c1,n,n,n,n,5.01µM
COC(=O)NC(/C=C/c1ccccc1)[C@]1(C(C)=O)CCCC1=O (stereo partly drawn),n[10 µM],x,x,x,n[10 µM]
N#CC12C(=O)NC(=O)C1(C#N)C21CCCC1 (stereo not drawn),x,x,x,n,x
COc1cccc(NC(=O)Nc2cccnc2)c1,n,n,u,n,n
CO[C@H]1C=CO[C@]2(C)Oc3c(C)c(O)c4c(O)c(c5c(c4c3C2=O)NC2(CCN(CC(C)C)CC2)N=5)=NC(=O)C(C)=CC=C[C@@H](C)[C@@H](O)[C@@H](C)[C@@H](O)[C@@H](C)[C@@H](OC(C)=O)[C@@H]1C,n,x,x,x,n
Oc1ccc2ccccc2c1/C=N/Nc1nnc(-c2ncc[nH]2)c2ccccc12,0.25µM,n,n,n,0.25µM
CCOc1ccc(-c2c(C(=O)N/N=C(\C)c3ccccc3OC)nnn2-c2nonc2N)cc1,n,n,n,n,5.6µM
Clc1ccc(Sc2cc(Cl)c(Cl)cc2Cl)cc1,n,x,x,x,n
COc1cc(/C=N/O)ccc1OCc1ccc(C(=O)O)cc1,4µM,n,n,n,1µM
CCCOc1ccc(-c2c(C(=O)N/N=C/c3ccc(OCC)cc3)nnn2-c2nonc2N)cc1,10µM,n,n,n,10µM
O=c1n(Cc2cc3c(cc2Cl)OCO3)c(=O)n2n1CC[C@H]1/C(=N\OCc3ccccc3)[C@H]3O[C@@H]3[C@@H](O)[C@@H]12,n[10 µM],x,x,x,n[10 µM]
O=C(c1ccccc1O)N1N=C(C(F)(F)F)CC1(O)c1ccc([N+](=O)[O-])cc1 (stereo not drawn),10µM,n,n,n,11.2µM
COc1ccc(CN(C)Cc2nc3scc(-c4ccccc4)c3c(=O)[nH]2)cc1OC,2.5µM,n,n,n,1.4µM
O=C(O)c1ccc2c(c1)C(=O)N([C@H](Cc1c3ccccc3cc3ccccc13)C(=O)O)C2=O,n,x,x,x,n
C[C@H](NC(=O)c1nc[nH]c1C(=O)N[C@@H](Cc1ccccc1)C(=O)OC(C)(C)C)c1ccccc1,11.2µM,n,n,u,7.08µM
CN1CCN(C(c2ccc(C(F)(F)F)cc2)c2ccc3cccnc3c2O)CC1 (stereo not drawn),1.6µM,n,n,n,3.2µM
CCCCCC(=O)N(O)C1CC(=O)N(c2ccccc2)C1=O (stereo not drawn),7.08µM,n,n,n,15.8µM
N#Cc1cccc(-c2cc(NCc3cccs3)ncn2)c1,n,x,x,x,u
SMILES,VP16 counter,TRPV1 potentiator,TRPV1 ag,uPA surface inh,RORgamma inh
CC(NC(=O)CNC(=O)c1cccc(Cl)c1)c1ccccc1 (stereo not drawn),u,n,n,n,n
Cc1ccc(C)c(Sc2ccc(NC(=O)CCN3C(=O)NC4(CCCC4)C3=O)cc2)c1,x,n,u,u,x
CCc1cccc(C)c1NC(=S)NCCc1c(C)[nH]c2ccc(C)cc12,5.6µM,n,n,n,2.2µM
COc1cc(NC(=S)NC(=O)c2ccccc2C)ccc1NC(=O)c1cccs1,8.9µM,n,n,n,2.5µM
COc1ccc2c(c1)-c1c(ssc1=S)C(C)(C)N2C(=O)CSC1=NCCS1,n[0.365 µM],n,n,n,u
O=C(CCCn1c(=S)[nH]c2ccccc2c1=O)N1CCCCC1,u,n,n,n,u
N#Cc1c[nH]n2c(=O)c3c(nc12)CCCC3,n,n,n,x,n
COc1ccc2sc(N(CCN(C)C)C(=O)/C=C/c3cccs3)nc2c1,n,n,n,u,n
CC(=O)n1cc(/C=N/NC(=O)c2ccc([N+](=O)[O-])cc2)c2ccccc21,u,n,n,n,3.5µM
CCCN1C(=O)/C(=C/c2ccc3c(c2)OCO3)NC1=S,u,n,u,n,8.91µM
COc1cccc(C(=O)NNC(=O)Cc2ccc(Cl)cc2)c1,n,n,n,n,n[10 µM]
CC(C)=CCc1c(O)cc2occ(-c3ccc4c(c3)OCO4)c(=O)c2c1O,14µM,x,x,x,u
Cc1ccc(S(=O)(=O)NC(CC(=O)O)c2ccc(F)cc2)cc1 (stereo not drawn),n,n,n,n,n
O=C(N/N=C/c1cccs1)c1ccc2c(c1)OCO2,u,n,u,n,14.1µM
